Laboratory results: PubChem BioAssay AID1159580 (chemical genetic matrix, 2015)
Out of some 5,500 compounds screened, about 2,000 (36%) were called active. Not shown: some 18% with an inconclusive outcome. Cut-off read from the data, not from the text of the source: active = normalized growth mostly below about 0.91 (no sharp cut-off); inconclusive = no clear call, values can overlap the other calls; inactive = mostly above about 0.92. This is one part of the list.

Test: chemical genetic growth profiling, strain panel (AID 1159580);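 note: tested at 20 µM; growth read once vehicle control cultures reached saturation at 30 °C; 1 = growth at the plate median or of vehicle wells; lower values mean less growth of the strain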
Conditions: growth OD
[1] = S. cerevisiae deletion strains, locus YDL101C, strain DUN1, stronger effect = lower value
[2] = S. cerevisiae deletion strains, locus YHR030C, strain SLT2, stronger effect = lower value
[3] = S. cerevisiae deletion strains, locus YJL095W, strain BCK1, stronger effect = lower value
[4] = S. cerevisiae deletion strains, locus YOR061W, strain CKA2, stronger effect = lower value

Measured: normalized growth

CS(=O)(=O)c1sc(C(=O)Sc2ccc(Cl)cc2)c2c1C=CCC2
active: S. cerevisiae deletion strains, locus YAR019C, strain CDC15, stronger effect = lower value 0.857 | S. cerevisiae deletion strains, locus YBL105C, strain PKC1, stronger effect = lower value 0.868 | S. cerevisiae deletion strains, locus YBR135W, strain CKS1, stronger effect = lower value 0.855 | S. cerevisiae deletion strains, locus YBR136W, strain MEC1, stronger effect = lower value 0.867 | S. cerevisiae deletion strains, locus YBR160W, strain CDC28, stronger effect = lower value 0.873 | S. cerevisiae deletion strains, locus YDL017W, strain CDC7, stronger effect = lower value 0.881 | S. cerevisiae deletion strains, locus YDL028C, strain MPS1, stronger effect = lower value 0.88 | S. cerevisiae deletion strains, locus YDL108W, strain KIN28, stronger effect = lower value 0.866 | S. cerevisiae deletion strains, locus YDL132W, strain cdc53, stronger effect = lower value 0.848 | S. cerevisiae deletion strains, locus YDL214C, strain PRR2, stronger effect = lower value 0.42 | S. cerevisiae deletion strains, locus YDR052C, strain DBF4, stronger effect = lower value 0.903 | S. cerevisiae deletion strains, locus YDR054C, strain cdc34, stronger effect = lower value 0.771 | S. cerevisiae deletion strains, locus YDR226W, strain ADK1, stronger effect = lower value 0.869 | S. cerevisiae deletion strains, locus YDR477W, strain SNF1, stronger effect = lower value 0.339 | S. cerevisiae deletion strains, locus YER123W, strain YCK3, stronger effect = lower value 0.368 | S. cerevisiae deletion strains, locus YER133W, strain GLC7, stronger effect = lower value 0.416 | S. cerevisiae deletion strains, locus YFL009W, strain cdc4, stronger effect = lower value 0.857 | S. cerevisiae deletion strains, locus YFL029C, strain CAK1, stronger effect = lower value 0.853 | S. cerevisiae deletion strains, locus YFR003C, strain YPI1, stronger effect = lower value 0.881 | S. cerevisiae deletion strains, locus YFR019W, strain FAB1, stronger effect = lower value 0.327 | S. cerevisiae deletion strains, locus YFR028C, strain CDC14, stronger effect = lower value 0.871 | S. cerevisiae deletion strains, locus YGR040W, strain KSS1, stronger effect = lower value 0.437 | S. cerevisiae deletion strains, locus YGR052W, strain FMP48, stronger effect = lower value 0.492 | S. cerevisiae deletion strains, locus YGR092W, strain DBF2, stronger effect = lower value 0.174 | [2] 0.374 | S. cerevisiae deletion strains, locus YHR079C, strain IRE1, stronger effect = lower value 0.349 | S. cerevisiae deletion strains, locus YHR082C, strain KSP1, stronger effect = lower value 0.511 | S. cerevisiae deletion strains, locus YHR205W, strain SCH9, stronger effect = lower value 0.206 | S. cerevisiae deletion strains, locus YIL147C, strain SLN1, stronger effect = lower value 0.886 | [3] 0.369 | S. cerevisiae deletion strains, locus YJL157C, strain FAR1, stronger effect = lower value 0.358 | S. cerevisiae deletion strains, locus YJR016C, strain ILV3, stronger effect = lower value 0.862 | S. cerevisiae deletion strains, locus YJR066W, strain TOR1 (second series), stronger effect = lower value 0.103 | S. cerevisiae deletion strains, locus YJR066W, strain TOR1, stronger effect = lower value 0.353 | S. cerevisiae deletion strains, locus YKL048C, strain ELM1, stronger effect = lower value 0.532 | S. cerevisiae deletion strains, locus YKL067W, strain YNK1, stronger effect = lower value 0.428 | S. cerevisiae deletion strains, locus YKL101W, strain HSL1, stronger effect = lower value 0.371 | S. cerevisiae deletion strains, locus YKL193C, strain SDS22, stronger effect = lower value 0.845 | S. cerevisiae deletion strains, locus YKL203C, strain TOR2, stronger effect = lower value 0.379 | S. cerevisiae deletion strains, locus YLR113W, strain HOG1, stronger effect = lower value 0.3 | S. cerevisiae deletion strains, locus YLR133W, strain CKI1, stronger effect = lower value 0.423 | S. cerevisiae deletion strains, locus YLR403W, strain SFP1, stronger effect = lower value 0.217 | S. cerevisiae deletion strains, locus YML070W, strain DAK1, stronger effect = lower value 0.397 | S. cerevisiae deletion strains, locus YMR001C, strain CDC5, stronger effect = lower value 0.836 | S. cerevisiae deletion strains, locus YMR205C, strain PFK2 (second series), stronger effect = lower value 0.458 | S. cerevisiae deletion strains, locus YMR277W, strain FCP1, stronger effect = lower value 0.838 | S. cerevisiae deletion strains, locus YNL006W, strain LST8, stronger effect = lower value 0.873 | S. cerevisiae deletion strains, locus YNL020C, strain ARK1, stronger effect = lower value 0.39 | S. cerevisiae deletion strains, locus YNL161W, strain CBK1, stronger effect = lower value 0.862 | S. cerevisiae deletion strains, locus YNL183C, strain NPR1, stronger effect = lower value 0.418 | S. cerevisiae deletion strains, locus YNL207W, strain RIO2, stronger effect = lower value 0.842 | S. cerevisiae deletion strains, locus YNL222W, strain SSU72, stronger effect = lower value 0.856 | S. cerevisiae deletion strains, locus YNL307C, strain MCK1 (second series), stronger effect = lower value 0.221 | S. cerevisiae deletion strains, locus YOL078W, strain AVO1, stronger effect = lower value 0.839 | S. cerevisiae deletion strains, locus YOL136C, strain PFK27, stronger effect = lower value 0.375 | [4] 0.256 | S. cerevisiae deletion strains, locus YOR119C, strain RIO1, stronger effect = lower value 0.527 | S. cerevisiae deletion strains, locus YOR231W, strain MKK1, stronger effect = lower value 0.353 | S. cerevisiae deletion strains, locus YOR329C, strain SCD5, stronger effect = lower value 0.876 | S. cerevisiae deletion strains, locus YPL031C, strain PHO85, stronger effect = lower value 0.308 | S. cerevisiae deletion strains, locus YPL153C, strain RAD53, stronger effect = lower value 0.279 | S. cerevisiae deletion strains, locus YPL204W, strain HRR25, stronger effect = lower value 0.286 | S. cerevisiae deletion strains, locus YPL209C, strain IPL1, stronger effect = lower value 0.854 | S. cerevisiae deletion strains, locus YPL256C, strain CLN2, stronger effect = lower value 0.521 | S. cerevisiae deletion strains, locus YPR025C, strain CCL1, stronger effect = lower value 0.863 | S. cerevisiae deletion strains, strain TSCII, stronger effect = lower value 0.841
inactive: [1] 0.92 | S. cerevisiae deletion strains, locus YJL128C, strain PBS2, stronger effect = lower value 0.894 | S. cerevisiae deletion strains, locus YPR106W, strain ISR1, stronger effect = lower value 0.928 | S. cerevisiae deletion strains, locus YPR111W, strain DBF20, stronger effect = lower value 0.929 | S. cerevisiae deletion strains, strain NNK1, stronger effect = lower value 0.907

CCCCSP(=O)(SCCCC)SCCCC
inactive: S. cerevisiae deletion strains, locus YAL013W, strain DEP1, stronger effect = lower value 1.01 | S. cerevisiae deletion strains, locus YBR021W, strain FUR4, stronger effect = lower value 1 | S. cerevisiae deletion strains, locus YBR229C, strain ROT2, stronger effect = lower value 1.01 | S. cerevisiae deletion strains, locus YCL029C, strain bik1, stronger effect = lower value 1.01 | S. cerevisiae deletion strains, locus YDL035C, strain GPR1, stronger effect = lower value 1.01 | S. cerevisiae deletion strains, locus YDL074C, strain BRE1, stronger effect = lower value 1.04 | [1] 1.02 | S. cerevisiae deletion strains, locus YDL134C, strain PPH21, stronger effect = lower value 1.01 | S. cerevisiae deletion strains, locus YDL185W, strain tfp1, stronger effect = lower value 1.01 | S. cerevisiae deletion strains, locus YDL192W, strain arf1, stronger effect = lower value 1.01 | S. cerevisiae deletion strains, locus YDR101C, strain arx1, stronger effect = lower value 1.01 | S. cerevisiae deletion strains, locus YDR150W, strain NUM1, stronger effect = lower value 1.01 | S. cerevisiae deletion strains, locus YDR162C, strain NBP2, stronger effect = lower value 1.02 | S. cerevisiae deletion strains, locus YDR318W, strain mcm21, stronger effect = lower value 1.01 | S. cerevisiae deletion strains, locus YDR388W, stronger effect = lower value 1.01 | S. cerevisiae deletion strains, locus YDR502C, strain sam2, stronger effect = lower value 1.01 | S. cerevisiae deletion strains, locus YEL061C, strain CIN8, stronger effect = lower value 1.01 | S. cerevisiae deletion strains, locus YER110C, stronger effect = lower value 1.01 | S. cerevisiae deletion strains, locus YER155C, strain BEM2, stronger effect = lower value 1.01 | S. cerevisiae deletion strains, locus YER167W, strain BCK2, stronger effect = lower value 1.02 | S. cerevisiae deletion strains, locus YGL078C, strain dbp3, stronger effect = lower value 1.01 | S. cerevisiae deletion strains, locus YGL086W, strain mad1, stronger effect = lower value 1 | S. cerevisiae deletion strains, locus YGL248W, strain PDE1, stronger effect = lower value 1.02 | S. cerevisiae deletion strains, locus YGR078C, strain PAC10, stronger effect = lower value 1.02 | S. cerevisiae deletion strains, locus YGR135W, strain pre9, stronger effect = lower value 1 | S. cerevisiae deletion strains, locus YGR229C, strain SMI1, stronger effect = lower value 1.04 | S. cerevisiae deletion strains, locus YGR252W, strain gcn5, stronger effect = lower value 0.984 | [2] 1.02 | S. cerevisiae deletion strains, locus YHR079C, strain IRE1 (second series), stronger effect = lower value 1.01 | S. cerevisiae deletion strains, locus YHR094C, strain hxt1, stronger effect = lower value 1 | S. cerevisiae deletion strains, locus YHR129C, strain ARP1, stronger effect = lower value 1.02 | S. cerevisiae deletion strains, locus YHR200W, strain rpn10, stronger effect = lower value 1 | S. cerevisiae deletion strains, locus YIL066C, strain RNR3, stronger effect = lower value 1.02 | S. cerevisiae deletion strains, locus YIL073C, strain SPO22, stronger effect = lower value 1.06 | S. cerevisiae deletion strains, locus YIL125W, strain kgd1, stronger effect = lower value 1.01 | S. cerevisiae deletion strains, locus YIR030C, strain dcg1, stronger effect = lower value 0.996 | [3] 1.05 | S. cerevisiae deletion strains, locus YJL134W, strain LCB3, stronger effect = lower value 1.02 | S. cerevisiae deletion strains, locus YJL168C, strain set2, stronger effect = lower value 1.01 | S. cerevisiae deletion strains, locus YJL187C, strain SWE1 (second series), stronger effect = lower value 1.01 | S. cerevisiae deletion strains, locus YJR043C, strain POL32, stronger effect = lower value 1.01 | S. cerevisiae deletion strains, locus YJR075W, strain HOC1, stronger effect = lower value 1.02 | S. cerevisiae deletion strains, locus YKL009W, strain mrt4, stronger effect = lower value 0.961 | S. cerevisiae deletion strains, locus YKL068W, stronger effect = lower value 1.01 | S. cerevisiae deletion strains, locus YKL085W, strain MDH1 (second series), stronger effect = lower value 1.01 | S. cerevisiae deletion strains, locus YKL085W, strain MDH1, stronger effect = lower value 1.01 | S. cerevisiae deletion strains, locus YKL190W, strain CNB1, stronger effect = lower value 1.02 | S. cerevisiae deletion strains, locus YKR001C, strain vps1, stronger effect = lower value 1.01 | S. cerevisiae deletion strains, locus YLR039C, strain RIC1, stronger effect = lower value 1.05 | S. cerevisiae deletion strains, locus YLR058C, strain SHM2, stronger effect = lower value 1.01 | S. cerevisiae deletion strains, locus YLR102C, strain apc9, stronger effect = lower value 0.995 | S. cerevisiae deletion strains, locus YLR262C, strain YPT6, stronger effect = lower value 1.04 | S. cerevisiae deletion strains, locus YLR268W, strain sec22, stronger effect = lower value 1.01 | S. cerevisiae deletion strains, locus YLR330W, strain CHS5, stronger effect = lower value 1.01 | S. cerevisiae deletion strains, locus YLR342W, strain FKS1 (second series), stronger effect = lower value 1.04 | S. cerevisiae deletion strains, locus YLR371W, strain rom2, stronger effect = lower value 0.999 | S. cerevisiae deletion strains, locus YLR418C, strain cdc73, stronger effect = lower value 1.02 | S. cerevisiae deletion strains, locus YML016C, strain PPZ1, stronger effect = lower value 1.02 | S. cerevisiae deletion strains, locus YML032C, strain rad52, stronger effect = lower value 1.01 | S. cerevisiae deletion strains, locus YML124C, strain tub3, stronger effect = lower value 1.01 | S. cerevisiae deletion strains, locus YMR078C, strain ctf18, stronger effect = lower value 1.01 | S. cerevisiae deletion strains, locus YMR223W, strain ubp8, stronger effect = lower value 1 | S. cerevisiae deletion strains, locus YMR263W, strain SAP30, stronger effect = lower value 1.02 | S. cerevisiae deletion strains, locus YMR307W, strain GAS1, stronger effect = lower value 1.2 | S. cerevisiae deletion strains, locus YNL067W, strain RPL9B, stronger effect = lower value 1.01 | S. cerevisiae deletion strains, locus YNL128W, strain TEP1, stronger effect = lower value 1.01 | S. cerevisiae deletion strains, locus YNL153C, strain GIM3, stronger effect = lower value 1.01 | S. cerevisiae deletion strains, locus YNL233W, strain BNI4, stronger effect = lower value 1.01 | S. cerevisiae deletion strains, locus YNL250W, strain rad50, stronger effect = lower value 1.01 | S. cerevisiae deletion strains, locus YNL271C, strain bni1, stronger effect = lower value 0.998 | S. cerevisiae deletion strains, locus YNL298W, strain CLA4, stronger effect = lower value 1.02 | S. cerevisiae deletion strains, locus YNL307C, strain MCK1, stronger effect = lower value 0.992 | S. cerevisiae deletion strains, locus YNL322C, strain KRE1, stronger effect = lower value 1.01 | S. cerevisiae deletion strains, locus YNR052C, strain pop2, stronger effect = lower value 1.01 | S. cerevisiae deletion strains, locus YOL006C, strain TOP1, stronger effect = lower value 1.07 | S. cerevisiae deletion strains, locus YOL012C, strain htz1 0.841 | S. cerevisiae deletion strains, locus YOL147C, strain pex11, stronger effect = lower value 1.01 | [4] 1.01 | S. cerevisiae deletion strains, locus YOR069W, strain VPS5, stronger effect = lower value 1.02 | S. cerevisiae deletion strains, locus YOR136W, strain idh2, stronger effect = lower value 1 | S. cerevisiae deletion strains, locus YOR144C, strain elg1, stronger effect = lower value 1.02 | S. cerevisiae deletion strains, locus YOR184W, strain ser1, stronger effect = lower value 0.987 | S. cerevisiae deletion strains, locus YOR316C, strain cot1, stronger effect = lower value 1.01 | S. cerevisiae deletion strains, locus YPL055C, strain LGE1, stronger effect = lower value 1.03 | S. cerevisiae deletion strains, locus YPL241C, strain CIN2, stronger effect = lower value 1.02 | S. cerevisiae deletion strains, locus YPR119W, strain clb2, stronger effect = lower value 1.01 | S. cerevisiae deletion strains, locus YPR141C, strain kar3, stronger effect = lower value 1.02 | S. cerevisiae deletion strains, locus YPR163C, strain tif3, stronger effect = lower value 1.01 | S. cerevisiae deletion strains, locus YPR167C, strain met16, stronger effect = lower value 1 | S. cerevisiae deletion strains, strain wtn01, stronger effect = lower value 0.996 | S. cerevisiae strains, strain wild type, stronger effect = lower value 1.02
